A1 inh – inhibitors of A1; MEF A1-2A-BIM cells, caspase-Glo luminescence, 3 h; percent of clofoctol signal, DMSO as zero; caspase activation, % (concentration not given with the values); 0.51% of 21,000 active;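 active means most replicate scores above 10, or exactly half above 10 with mean activity above 10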;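 further: effector caspase 3 and 7 activity cleaving a DEVD luciferin substrate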
BJeLR viab HTS – compounds reducing viability of BJeLR cells. 0.64% of 30,000 active. AID 2275. BJeLR fibroblasts viability, CellTiterGlo ATP luminescence, 48 h; HRASV12, hTERT and SV40 LT/ST transformed. viability loss activity score, % (concentration not given with the values); in the data active means viability loss activity score above about 50%;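 further: higher score means fewer live cells and less ATP luminescence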
Numbers stand for hits; - = inactive; . = not tested or not shown. Shown are actives, neighbours in structure and some others; about 0.86% of the full set was active somewhere.

SMILES	A1 inh	BJeLR viab HTS
C[C@@H]1O[C@@H](O[C@H]2C[C@@H](O)[C@]3(CO)C4C(CC[C@]3(O)C2)[C@@]2(O)CC[C@H](C3=CC(=O)OC3)[C@@]2(C)C[C@H]4O)[C@H](O)[C@H](O)[C@H]1O (stereo partly drawn)	-	119
CN1CCc2nc3sc(C(=O)C(C)(C)C)c(N)c3cc2C1	-	-
COCc1cc(OC(=O)N(C)C)nc2c1c(-c1cccs1)nn2C	-	-
COc1ccc2c(c1OC)C(=O)O[C@H]2[C@H]1c2cc3c(cc2CCN1C)OCO3	-	-
Cc1ccccc1OCCCn1cc(C(=O)C2CC2)c2ccccc21	.	-
N#CC(O[C@@H]1O[C@H](CO)[C@@H](O)[C@H](O)[C@H]1O)c1ccccc1 (stereo partly drawn)	-	-
Cc1cc(Br)c(NC(=O)C2C(C)(C)C2(C)C)c(Br)c1	-	-
Cc1ccc(CN(C)C)c(OC(=O)N(C)C)c1	-	-
C=CC/C=C\C/C=C\CCCCCCCc1cc(O)cc(O)c1	-	.
COc1cc([C@@H]2c3cc4c(cc3[C@H](OC(C)=O)[C@H]3COC(=O)[C@@H]23)OCO4)cc(OC)c1OC	-	-
C[C@@H]1C(=O)O[C@H]2[C@H]1CC[C@@]1(C)C=CC(=O)[C@@]3(C)O[C@@]213	-	-
Cc1c(O)c(C(=O)O)c(O)c2c1[C@H](C)[C@@H](C)OC2=O	-	-
COC[C@H]1OC(=O)c2coc3c2[C@@]1(C)C1=C(C3=O)[C@@H]2CCC(=O)[C@@]2(C)C[C@H]1OC(C)=O	62	-
C[C@H]1O[C@@H](O[C@H]2C[C@@H](O)[C@]3(CO)C4C(CC[C@]3(O)C2)[C@@]2(O)CC[C@H](C3=CC(=O)OC3)[C@@]2(C)C[C@H]4O)[C@@H](O)[C@@H](O)[C@H]1O (stereo partly drawn)	-	117
CCOc1ccccc1C1NC(=S)NC(c2ccccc2OCC)C12C(=O)NC(=O)NC2=O (stereo not drawn)	.	-
CC1OC(O[C@H]2C[C@@H](O)[C@]3(CO)[C@H]4[C@H](O)C[C@]5(C)[C@@H](C6=CC(=O)OC6)CC[C@]5(O)[C@@H]4CC[C@]3(O)C2)C(O)C(O)C1O (stereo partly drawn)	-	100
COc1ccc2c(c[n+](C)c3c4cc5c(cc4ccc23)OCO5)c1OC	161	79
C[C@@H](CO)NC(=O)C1C=C2c3cccc4[nH]cc(c34)C[C@H]2N(C)C1 (stereo partly drawn)	-	-
Cc1cc(OCc2c(F)cccc2Cl)c2c3c(c(=O)oc2c1)CCCC3	-	-
CCOC(=S)SCc1nc2ccccc2c(=O)n1-c1ccccc1	-	-
C[C@H]1CC[C@@H]2[C@@H](C)[C@H]3[C@H](C[C@H]4[C@@H]5CC=C6CC(O[C@@H]7O[C@H](CO)[C@@H](O)[C@H](O[C@@H]8O[C@H](CO)[C@@H](O)[C@H](O)[C@H]8O)[C@@H]7O[C@@H]7O[C@@H](C)[C@H](O)[C@@H](O)[C@H]7O)CC[C@]6(C)[C@H]5CC[C@]34C)N2C1 (stereo partly drawn)	-	81
CCOC(=O)c1cc(C(C)(C)C)nc(OC(=O)N(C)C)c1C#N	-	-
CCC(C)[C@H]1C(=O)O[C@H](C(C)C)C(=O)N(C)[C@@H](C(C)CC)C(=O)O[C@H](C(C)C)C(=O)N(C)[C@@H](C(C)CC)C(=O)O[C@H](C(C)C)C(=O)N1C (stereo partly drawn)	86	91
C/C=C(\C)C(=O)OC1C(C)=C2C(C1OC(=O)CCCCCCC)C(C)(OC(C)=O)CC(OC(=O)CCC)C1(O)C2OC(=O)C1(C)O (stereo not drawn)	-	-
COc1cc([C@@H]2c3cc4c(cc3[C@@H](O)C3COC(=O)C32)OCO4)cc(OC)c1O (stereo partly drawn)	-	50
SMILES	A1 inh	BJeLR viab HTS
CCN(CC)c1nc2ccccc2c(=O)n1-c1ccccc1	-	-
c1cncc(C2Nc3ccccc3-n3cccc32)c1 (stereo not drawn)	-	-
COc1cc2c(cc1OC)-c1c(OC)c(OC)c(N)c3c1[C@H](C2)N(C)CC3	-	-
CC(C)[C@]12O[C@H]1[C@@H]1O[C@]13[C@]1(O[C@H]1C[C@H]1C4=C(CC[C@@]13C)C(=O)OC4)[C@@H]2O	16	90
COc1ccc2c(c1OC)CN1CCc3cc4c(cc3C1C2)OCO4 (stereo not drawn)	-	-
O=C(c1noc2c1COc1ccccc1-2)N1CCC2(CC1)OCCO2	-	-
COc1cc2c(cc1O)CCNC2C (stereo not drawn)	-	-
CC(C)(O)CCC(=O)[C@](C)(O)[C@H]1[C@H](O)C[C@@]2(C)[C@@H]3CC=C4C(C=C(O[C@@H]5O[C@H](CO)[C@@H](O)[C@H](O)[C@H]5O)C(=O)C4(C)C)[C@]3(C)C(=O)C[C@]12C (stereo partly drawn)	-	-
CC[C@H]1CN2CCc3cc(OC)c(OC)cc3[C@@H]2C[C@@H]1C[C@H]1NCCc2cc(O)c(OC)cc21	19	94
Fc1ccc(Sc2c(F)c(F)nc(N3CCNCC3)c2F)cc1	-	-
CN(C)C(=O)Oc1cccc(N)c1	-	-
COc1cc(C2c3cc4c(cc3CC3COC(=O)C32)OCO4)cc(OC)c1OC (stereo not drawn)	-	64
C/C=C(/C)C(=O)O[C@H]1C(C)=C2[C@H]([C@@H]1OC(=O)CCCCCCC)[C@@](C)(OC(C)=O)C[C@H](OC(=O)CCC)[C@@]1(O)[C@H]2OC(=O)[C@@]1(C)O	12	-
CO/C1=C/C(C)=C/[C@@H](C)[C@@H](O)[C@@H](C)C/C(C)=C/C=C\[C@H](OC)[C@@H]([C@@H](C)[C@@H](O)[C@H](C)[C@@]2(O)C[C@@H](O)[C@H](C)[C@@H](C(C)C)O2)OC1=O	-	52
C[C@H]1CC[C@@H]2[C@@H](C)[C@H]3[C@H](C[C@H]4[C@@H]5CC=C6C[C@@H](O[C@@H]7O[C@H](CO)[C@H](O)[C@H](O[C@@H]8O[C@H](CO)[C@@H](O)[C@H](O)[C@H]8O)[C@H]7O[C@@H]7O[C@@H](C)[C@H](O)[C@@H](O)[C@H]7O)CC[C@]6(C)[C@H]5CC[C@]34C)N2C1	-	-

Screens deposited in PubChem BioAssay by Broad Institute.
